# Source: PubChem BioAssay AID493169 (National Center for Advancing Translational Sciences (NCATS), 2011)
# Results filed as inconclusive are left out. A number with no mark means an inactive call. Calls of active or inactive are those of the source. The call rests on the fitted dose curve; in most records, active means well fitted inhibition curve with a large enough effect; inconclusive means small, poorly fitted or top-dose-only effect; inactive means flat fitted curve, though single readings scatter.
# Experiment: CHOP2 Reporter Counterscreen Assay for Inhibitors of Ubiquitin-specific Protease USP2a;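 further: activated enterokinase alone at 50 pM in a cell-free format rather than USP2a or CHOP2; nearly all actives have a fitted effect of over 55% in size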
# Details: purified enterokinase, fluorogenic substrate, 485/531 nm; series mostly up to 38.3 µM; activity change, negative = inhibition: at the top concentration
# Method in brief: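 Cell-free counterscreen with pre-activated enterokinase alone (50 pM final) in 20mM Tris-HCl pH 8.0, 2mM CaCl2, 2mM beta-mercaptoethanol, 0.05% CHAPS; compound preincubation 30 min RT, reporter substrate 25nM final, fluorescence read after 10 min (Ex 485/Em 531).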
# On the % scale 0 is the no-effect control and ±100 the full control effect; potency means the concentration at half of the fitted maximal effect.
SMILES,"activity change, negative = inhibition [%]",Potency
O=C(Cc1cc(=O)[nH]c(=O)[nH]1)NCC1CCCO1 (stereo not given),0.989,–
Cc1ccc(N=C2NC(=O)/C(=C/C=C/c3ccco3)S2)cc1C,–,8.91 µM (active)
O=C(N/N=C/c1ccc(-c2ccc(Cl)c(C(=O)O)c2)o1)c1cc2c(ccc3ccccc32)o1,–,11.2 µM (active)
O=C(CC(C(=O)O)C1CCCO1)NCCc1ccc2c(c1)OCO2 (stereo not given),-1.81,–
Cc1ccc(NC(=O)CS(=O)CC(=O)Nc2ccc(N3CCOCC3)cc2)cc1Cl (stereo not given),-25.4,–
Cc1cc(C(=O)NCc2ccco2)on1,-7.56,–
COc1cccc(C(=O)NC(C)c2ccc(-c3ccccc3)cc2)c1OC (stereo not given),-5.34,–
O=C(O)CC(C(=O)O)N1C(=O)/C(=C/C=C/c2ccco2)SC1=S (stereo not given),–,3.55 µM (active)
Cc1ccc(N(CC(=O)Nc2ccc(S(=O)(=O)N3CCOCC3)cc2)S(C)(=O)=O)cc1C,2.83,–
FC(F)(F)C1=Nc2cccc3cccc(c23)N1,2.43,–
COc1cc(NC(=O)COC(=O)CSc2ccccc2F)c(C)cc1[N+](=O)[O-],-22.9,–
O=C(C[n+]1cccc(C(=O)N/N=C/c2ccc(Br)cc2)c1)c1ccccc1,-1.9,–
O=C1CC(c2ccc(Cl)cc2)SC(N(c2ccccc2)c2ccccc2)=N1 (stereo not given),1.87,–
O=C(CCNc1cccc(Cl)c1)c1ccco1,-1.57,–
CS(=O)(=O)c1nc(-c2ccc(Br)cc2)cc(-c2ccccc2)c1C#N,0.429,–
CCOc1ccc(NC(=O)c2cccc(-n3cnnn3)c2)cc1,7.23,–
O=C(CSCCO)Nc1cccc2ccccc12,-4.29,–
O=C(Nc1ccc(C2=NCCN2)cc1)c1ccc(C(=O)Nc2ccc(C3=NCCN3)cc2)c([N+](=O)[O-])c1,–,7.94 µM (active)
C=CC[C@@H](CC(=O)N(CCO)Cc1ccccc1)C(=O)NCCOC(=O)[C@H](CC=C)CC(=O)OC(C)(C)C,4.41,–
CCOC(=O)N1CCN(S(=O)(=O)c2ccc(C)cc2)C1c1ccc(OC)cc1 (stereo not given),1.57,–

SMILES,"activity change, negative = inhibition [%]",Potency
Cc1c2c(=O)n(-c3nc4ccccc4s3)nc-2cc(O)n1Cc1ccccc1,–,11.2 µM (active)
O=C(CNC(=O)c1ccco1)Nc1ccc(S(=O)(=O)N2CCCC2)cc1,3.16,–
Cc1nc2n(n1)CC(O)CS2 (stereo not given),1.03,–
CCn1c(=O)c(C(=O)Nc2ccccc2S(N)(=O)=O)c(O)c2ccccc21,–,11.2 µM (active)
C=CCn1c(Br)nc2c1c(=O)n(C)c(=O)n2C,11.7,–
CCOC(=O)C1CCN(CC(O)COc2ccc(C(C)(C)C)cc2)CC1 (stereo not given),1.27,–
COc1ccc(NC(=O)CSc2nnc(-c3ccccc3Cl)n2Cc2ccco2)c(OC)c1,-1.38,–
Cc1sc2nc(CN3CCN(c4ccc(O)cc4)CC3)[nH]c(=O)c2c1C,0.0748,–
O=C(Cn1cnc2sc(-c3ccccc3)cc2c1=O)NCc1ccco1,–,10 µM (active)
C(=N\N(c1ccccc1)c1ccccc1)/c1ccccn1,-1.74,–
O=C1CC(Nc2ccc(N3CCOCC3)cc2)C(=O)N1c1cccc(C(F)(F)F)c1 (stereo not given),0.0866,–
CC(OC(=O)c1nsc(Cl)c1Cl)C(=O)NCc1ccco1 (stereo not given),-2.69,–
O=C(NCC(c1cccnc1)N1CCN(c2ccc(F)cc2)CC1)OCc1ccccc1 (stereo not given),4.77,–
Cc1cc(C)c(NC(=O)C[N+](C)(C)CC(O)COc2cccc3ccccc23)c(C)c1 (stereo not given),-4.33,–
CS(=O)(=O)c1ccc(C(=O)Nc2nc(-c3ccco3)c(-c3ccco3)s2)cc1,-26.3,–
CCNC(=S)N/N=C/c1cn(Cc2ccc(F)cc2)c2ccccc12,-1.81,–
CC(C)CC(=O)Nc1cccc(-c2nc3ccccc3o2)c1,-0.733,–
CCn1nc(C(=O)N[C@@H](CCSC)c2nc3ccccc3[nH]2)c2ccccc2c1=O,-2.42,–
CC(=O)N1CCCc2cc(S(=O)(=O)CCC(=O)N3CCN(c4cccc(C)c4)C(C)C3)ccc21 (stereo not given),-0.373,–
CCN(Cc1ccncc1)C(=O)c1cccs1,-5.8,–
